MITF primary: human MITF inhibition, primary screen. actives 0.91% (n = 650,000). AlphaScreen MITF homodimerization, bead proximity signal. O75030. inhibition, % at 2.6 µM; in the data active = inhibition above about 50%;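 note: 0% = vehicle wells with protein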
TEAD-YAP inh: TEAD-YAP interaction inhibition; HEK-TIYL cells, TEAD-Gal4/YAP UAS-luciferase luminescence; inhibition, % at 9.12 µM; actives 1.4% (n = 640,000); in the data active = inhibition above about 32%;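 note: 0% = median of test compound wells and 100% = reference inhibitor wells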
GPR151 ag: human GPR151 activation; activation, % at 11.2 µM; actives 1% (n = 650,000); PathHunter beta-arrestin GPR151 cells, luminescence; in the data active = activation above about 4.9%;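 note: 0% = median of compound wells and 100% = cells with positive control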
FBW7 act: human FBW7 E3 ligase activation, primary screen | Q969H0 | AlphaScreen FBW7–phospho-cyclin E peptide binding, activator screen | normalized activity (activation), % at 26.1 µM | actives 0.13% (n = 650,000) | AID 1259310; in the data active = normalized activity above about 1.9%;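 note: purified mutant Fbw7 with reduced substrate affinity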
Target sequence (Q969H0 whole entry, looked up): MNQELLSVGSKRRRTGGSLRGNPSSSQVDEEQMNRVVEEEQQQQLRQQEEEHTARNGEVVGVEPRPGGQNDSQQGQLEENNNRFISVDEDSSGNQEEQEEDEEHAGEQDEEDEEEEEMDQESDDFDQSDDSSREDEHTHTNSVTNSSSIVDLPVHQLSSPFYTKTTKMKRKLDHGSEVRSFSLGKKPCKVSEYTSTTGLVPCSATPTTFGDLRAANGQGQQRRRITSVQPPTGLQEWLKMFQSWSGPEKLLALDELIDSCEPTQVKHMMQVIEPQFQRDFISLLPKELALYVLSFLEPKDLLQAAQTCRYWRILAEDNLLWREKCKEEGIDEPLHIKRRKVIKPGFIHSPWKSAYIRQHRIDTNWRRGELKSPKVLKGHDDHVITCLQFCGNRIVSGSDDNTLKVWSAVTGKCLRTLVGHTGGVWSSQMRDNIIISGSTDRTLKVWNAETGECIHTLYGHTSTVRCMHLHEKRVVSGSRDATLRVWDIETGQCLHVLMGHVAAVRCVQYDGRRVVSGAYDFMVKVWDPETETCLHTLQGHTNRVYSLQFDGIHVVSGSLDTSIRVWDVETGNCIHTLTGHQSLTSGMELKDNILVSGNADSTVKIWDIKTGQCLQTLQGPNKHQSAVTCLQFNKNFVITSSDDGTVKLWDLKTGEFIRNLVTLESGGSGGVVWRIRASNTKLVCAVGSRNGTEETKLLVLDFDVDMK
The depositor's hits bear a star; . = no result shown. Only some compounds are listed: those with a hit (about 3.5% of all), similar ones and a draw of the others.

SMILES | MITF primary | TEAD-YAP inh | GPR151 ag | FBW7 act
CCC(C)NC(=O)CSc1nc2cc3c(cc2cc1C#N)OCO3 (stereo unspecified) | 9 | 51* | -2 | 0
Cc1ccccc1OCC(=O)Nc1ccc(-c2cc3ccccc3oc2=O)c(C)c1 | 13 | 45* | 0 | 0
COc1ccccc1Cc1noc(-c2ccc(I)cc2)n1 | -26 | -9 | -1 | 0
Cc1ccc(OCCn2cnc3ccccc3c2=O)c(Cl)c1 | 19 | -53 | -2 | 0
C/C(=N\O)c1ccc(S(=O)(=O)N(C)C)cc1 | 13 | -73 | 0 | 0
Cc1ccccc1N=Cc1sc2ccccc2c1O | -5 | 53* | -1 | 0
COc1ccccc1N1CCN(CCCNC(=O)Nc2ccc(Br)cc2)CC1 | -12 | 3 | -1 | 2.9*
Cn1c(SCC(=O)O)nnc1-c1ccccc1O | 5 | 44* | 1 | 0
Cc1ccc(-n2ncc3c(N4CCCCC4)ncnc32)c(C)c1 | 5 | -33 | 2 | 0
Cc1cccc(N(C)c2ccnc3c(-c4cccc(CO)c4)cnn23)c1 | -4 | 76* | 0 | 0
CC1CC(C)CN(S(=O)(=O)c2ccc(F)c(C(=O)Nc3c(F)cc(F)cc3Br)c2)C1 (stereo unspecified) | 15 | 8 | 0 | 0
Nc1ccc2cc3ccc(N)cc3nc2c1 | 75* | 4 | 0 | 0
Cc1cc(C)cc(-n2nnc3c(=O)n(Cc4ccc(Cl)c(Cl)c4)cnc32)c1 | 15 | 4 | -1 | 0
O=C(Cc1ccc(Br)cc1)Nc1ccc(-c2cn3c(n2)SCC3)cc1 | -3 | -7 | 0 | 0
O=C1C2C3CCC(C3)C2C(=O)N1c1cccc(C(F)(F)F)c1 (stereo unspecified) | 9 | 0 | 0 | 0
O=C(NCc1cccnc1)/C(=C/c1ccc(-c2ccc(Br)cc2)o1)S(=O)(=O)c1ccccc1 | 2 | 35* | 0 | 0
COc1ccccc1CNc1ccc(C(=O)Nc2ccc(C)cc2C)cc1[N+](=O)[O-] | 7 | 57* | 2 | 1
CCOC(=O)c1c(-c2ccccc2)oc2ccc(NS(=O)(=O)c3ccc(OCC)cc3)cc12 | -22 | 57* | 0 | 0
CC(C)N(CCNc1nc(Nc2ccccn2)nc2c1ncn2C(C)C)C(C)C | -1 | 43* | 0 | 0
CC(C)(C)c1ccc(NC(=O)c2ccc(=O)[nH]c2)cc1 | -2 | 5 | 1 | 0
CCCC(=O)Nc1ccc(Oc2ccc3c(c2)C(=O)NC3=O)cc1 | 15 | -6 | -1 | 0
CN1CCN(C(=O)CNC(=O)CNS(=O)(=O)c2ccccc2)CC1 | 16 | -2 | 0 | 0
CC(=O)Nc1ccc(C2=N/C(=C/c3ccc(OCc4ccccc4)cc3)C(=O)O2)cc1 | 1 | 43* | 1 | 0
CCOC(=O)c1sc2c(c1NC(=O)CSc1ncnc3sc4c(c13)CCC(C)C4)CCC(C)C2 (stereo unspecified) | 4 | 1 | 0 | 0
CC1CCCN(C2=NC(=O)/C(=C\c3ccc(O)cc3)S2)C1 (stereo unspecified) | -4 | 61* | -2 | 0
SMILES | MITF primary | TEAD-YAP inh | GPR151 ag | FBW7 act
Cc1ccc(/C=C2/SC(=S)N(c3ccc(O)c(C(=O)O)c3)C2=O)o1 | 83* | -1 | -1 | 0
O=C(N/N=C/c1c[nH]c2ccccc12)c1cc(-c2ccccc2)n[nH]1 | -10 | 0 | 1 | 0
CCOC(=O)C1=C(C)NC2=C(C(=O)CC(c3ccccc3)C2)C1c1cc(OC)ccc1OC (stereo unspecified) | -2 | 1 | 2 | 0
CN(C)/N=C/C=C1\CC/C(=C\c2ccco2)C1=O | 55* | -42 | 1 | 0
O=C(CN1CCN(CC(=O)Nc2ccc(F)cc2)CC1)Nc1ccc(F)cc1 | 6 | 12 | 0 | 0
Cc1nc(N)sc1N=Nc1cc(C(=O)O)cc(C(=O)O)c1 | 52* | -2 | 2 | 0
c1cncc(-c2cc(NCCCn3ccnc3)nc(-c3ccncc3)n2)c1 | 32 | 11 | -1 | -1
CC(C)N(CCNC(=O)c1csc(Nc2ccnn2C)n1)C(C)C | 2 | 1 | -2 | 0
Oc1ccc(CCNc2nc(Nc3ccc4ncccc4c3)nc3c2ncn3-c2ccsc2)cc1 | 2 | 56* | -1 | 0
COc1ccc(Nc2cc(C)c3c(O)cccc3n2)cc1 | 12 | 38* | -1 | 0
Cc1ccc2oc(-c3ccc(C(=O)Nc4ccc(NC(=O)C(C)(C)C)cc4)cc3)nc2c1 | -2 | -39 | 2 | 0
COc1ccccc1OCCn1cc(C(=S)N2CCOCC2)c2ccccc21 | 15 | -5 | 0 | 0
CC(C)CCNC(=O)c1c(O)c2cccc3c2n(c1=O)CCC3 | 1 | -10 | 0 | 0
COC(=O)CSc1nnc(-c2cccnc2)n1C | 10 | 2 | 0 | 1.9*
CC1=NN(c2ccccc2)C(=O)C1C(c1ccc([N+](=O)[O-])cc1)C(C#N)C#N (stereo unspecified) | 5 | 0 | 0 | -1
O=C1CCCN1CCCNc1nc(Nc2cnccn2)nc2c1ncn2C1CCCCC1 | 6 | 35* | -2 | 0
O=C(O)C(=O)/C(N=Nc1ccccc1)=C(/O)c1ccccc1 | -4 | -57 | -2 | 0
Cc1ccc(/C(O)=C2/C(=O)C(=O)N(CCC(=O)O)C2c2ccc(F)cc2)cc1 (stereo unspecified) | 21 | -1 | -1 | 1
Cc1c(Cl)cccc1N1CC(O)=C(c2nc3ccccc3[nH]2)C1=N | 14 | -3 | 0 | 0
CC1Cc2ccccc2N1S(=O)(=O)c1cccc(C(=O)C(C#N)c2ccccn2)c1 (stereo unspecified) | 6 | 9 | 1 | 0
c1ccc2[nH]c(-c3nc4ccccc4o3)nc2c1 | 10 | 84* | -11 | 0
Cc1cc(=O)oc2c(C)c(O)ccc12 | 6 | 6 | 0 | 0
COc1cccc(OC)c1C(=O)N1CCN(Cc2ccc3ccccc3c2)CC1 | 41 | 0 | 4 | 0
COC(=O)c1ccc(-n2c(C)cc(/C=C(\C#N)C(=O)N3CCOCC3)c2C)cc1 | 13 | 1 | 0 | 0
CCOC(=O)CSC1=C(C#N)C(c2ccc(F)cc2)CC(=O)N1 (stereo unspecified) | 15 | 42* | -2 | 0
SMILES | MITF primary | TEAD-YAP inh | GPR151 ag | FBW7 act
CC(C)N(CCNc1nc(Nc2ccc(-n3ccnc3)cc2)nc2c1ncn2-c1ccsc1)C(C)C | 15 | 51* | 1 | 0
COc1ccc(-c2cc(C(=O)N/N=C/c3ccc(O)cc3O)[nH]n2)cc1 | 3 | 12 | -1 | -1
NC(=O)c1c(Cl)nc(Cl)c([N+](=O)[O-])c1Cl | 5 | 98* | -1 | 0
CC(C)=CCN1CCN(Cc2cccc(OCCO)c2)CC1CCO (stereo unspecified) | 0 | 0 | -1 | 0
CC1(C(=O)O)NCCc2cc(O)c(O)cc21 (stereo unspecified) | 66* | . | 0 | 0
CCOC(=O)N1CCN(C(=O)N2c3ccccc3Sc3ccccc32)CC1 | -2 | 56* | 1 | 0
COc1ccccc1C(NC(C)=O)c1ccc2cccnc2c1O (stereo unspecified) | 57* | 33* | -2 | -2
O=C(N/N=C/c1c[nH]c2ccccc12)c1ccncc1 | 14 | 5 | 2 | 0
CC1=C(C(=O)Nc2ccccc2F)C(c2ccsc2)C2=C(CC(C)(C)CC2=O)N1 (stereo unspecified) | -3 | 55* | 0 | 0
Cc1ccccc1Nc1nc(N)nc(CSc2nnc(C(F)(F)F)n2C)n1 | 11 | 3 | -1 | 0
